Common to all, as to assay: NCI-60 one-dose screen, 48 h (100 = growth as untreated, 0 = no growth, -100 = all killed)
One assay concerns NCI-H23 lung. Conditions: 10 µM unless noted.
The next assay has as its system NCI-H226 lung. Conditions: 10 µM unless noted.
Another assay concerns NCI-H322M lung. Conditions: 10 µM unless noted.
Another assay deals with HOP-62 NSCLC. Conditions: 10 µM unless noted.
A further assay relates to NCI-H460 lung. Conditions: 10 µM unless noted.
The next assay relates to HOP-92 NSCLC. Particulars: 10 µM unless noted.
The test system of a further assay is NCI-H522 lung. Particulars: 10 µM unless noted.
The subject of the next assay is A549/ATCC NSCLC. Conditions: 10 µM unless noted.
The next assay deals with 786-0 renal. Particulars: 10 µM unless noted.
The next assay deals with COLO 205 colon. Conditions: 10 µM unless noted.
For the next assay, the system named is DU-145 prostate. Particulars: 10 µM unless noted.
A further assay has as its system K-562 leukemia. Conditions: 10 µM unless noted.
A further assay has as its system MALME-3M melanoma. Conditions: 10 µM unless noted.
The next assay concerns MDA-MB-231 breast. Conditions: 10 µM unless noted.
A further assay deals with RXF 393 renal. Conditions: 10 µM unless noted.
In a further assay the test system is SF-268 CNS. Conditions: 10 µM unless noted.
The test system of a further assay is SF-295 CNS. Conditions: 10 µM unless noted.
The next assay relates to SF-539 CNS. Conditions: 10 µM unless noted.
The subject of a further assay is UACC-257 melanoma. Particulars: 10 µM.
For the next assay, the system named is M14 melanoma. Particulars: 10 µM unless noted.

About 83,000 compounds went through this panel and 20% of them were active in at least one assay; those are over-represented in the sample as a whole.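 Negative percent growth values reflect cell death: -40 means 40% of the cells present at the start died, and -100 means all died.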 Values without a mark were called inactive. Active and inactive are the calls of the source. The calls were made as follows: active = growth percent below 10; inactive = the rest.

In the case of `N/C(=N\OC(=O)CSc1nc2ccccc2s1)c1ccc2ccccc2c1`, the growth with NCI-H23 lung is 95.3%; in the assay on NCI-H226 lung it was 99.6%; with NCI-H322M lung, 101%; in the assay on HOP-62 NSCLC, 92%; in the assay on NCI-H460 lung, 108%; in the assay on HOP-92 NSCLC, 95.9%. For the same compound, the growth is 91.2% with NCI-H522 lung; 102% in the assay with A549/ATCC NSCLC; 103% in the assay with 786-0 renal; 107% in the assay on COLO 205 colon; 103% in the assay on DU-145 prostate; 102% in the assay with K-562 leukemia. Moreover, the growth was 105% in the assay with MALME-3M melanoma; 89.5% with MDA-MB-231 breast; 119% in the assay with RXF 393 renal; 98.2% in the assay with SF-268 CNS; 103% in the assay on SF-295 CNS; 95.2% with SF-539 CNS. The growth with UACC-257 melanoma is 105%; in the assay on M14 melanoma, 98.6%.
With `CCN1C(=O)N(CC)C2SC(N/N=C/c3ccccc3)=NC21` (stereo not given), the growth was 31.1% in the assay on NCI-H23 lung; 43% in the assay on NCI-H226 lung; 51.7% with NCI-H322M lung; 38.3% in the assay with HOP-62 NSCLC; 6.05% (active) in the assay on NCI-H460 lung; 2.09% (active) in the assay on HOP-92 NSCLC. For the same compound, the growth with NCI-H522 lung is -34.3% (active); with A549/ATCC NSCLC, 28.7%; in the assay on 786-0 renal, 32.7%; in the assay with COLO 205 colon, -43.5% (active); with DU-145 prostate, 22.5%; with K-562 leukemia it was 14.7%. Besides, the growth in the assay on MALME-3M melanoma was 58.2%; with MDA-MB-231 breast it was 26%; in the assay on RXF 393 renal, 41.5%; in the assay with SF-268 CNS, 47.6%; with SF-295 CNS it was 12.8%; in the assay on SF-539 CNS it was -11.2% (active). Besides, the growth in the assay on UACC-257 melanoma is 62.9%; with M14 melanoma it was 12.3%.
As to `O=S(=O)(Nc1ccc(-c2nc(-c3cccc(O)c3)c(-c3ccnc(Br)c3)[nH]2)cc1)c1ccccc1`, the growth in the assay on NCI-H23 lung was 16.2%; with NCI-H226 lung, 40.1%; in the assay with NCI-H322M lung it was 41.7%; in the assay on HOP-62 NSCLC, 33.1%; in the assay on NCI-H460 lung, 19.7%; in the assay on HOP-92 NSCLC it was 13.7%. The growth was 25.5% in the assay with NCI-H522 lung; 51.5% in the assay on A549/ATCC NSCLC; 17.7% in the assay on 786-0 renal; 43.3% in the assay with COLO 205 colon; 54.6% in the assay on DU-145 prostate; 2.08% (active) with K-562 leukemia. Further, the growth is 39.8% with MALME-3M melanoma; 23% in the assay on MDA-MB-231 breast; -16.3% (active) in the assay on RXF 393 renal; 37.1% with SF-268 CNS; 10.4% in the assay with SF-295 CNS; 44.4% in the assay with SF-539 CNS. Besides, the growth is 44.5% with UACC-257 melanoma and 26.1% in the assay on M14 melanoma.
Regarding `COc1ccc(S(=O)(=O)n2cc(C=O)c3ccccc32)c(OC)c1`, the growth in the assay with NCI-H23 lung is 79.4%; in the assay with NCI-H226 lung it was 70.6%; in the assay with NCI-H322M lung, 102%; in the assay with HOP-62 NSCLC, 77.9%; with NCI-H460 lung it was 98.5%; in the assay on HOP-92 NSCLC, 43.3%. Moreover, the growth in the assay with NCI-H522 lung was 97.7%; in the assay with A549/ATCC NSCLC, 93.2%; with 786-0 renal it was 94.2%; in the assay on COLO 205 colon it was 108%; in the assay on DU-145 prostate it was 103%; in the assay on K-562 leukemia, 14.4%. The growth in the assay with MALME-3M melanoma is 79.7%; with MDA-MB-231 breast, 95.5%; in the assay with RXF 393 renal it was 95.3%; in the assay with SF-268 CNS, 73.6%; in the assay on SF-295 CNS it was 99.9%; with SF-539 CNS, 78.6%. In addition, the growth in the assay with UACC-257 melanoma is 82.5%; with M14 melanoma, 52.8%.
As to `COc1ccc(Cn2cc3c(c2-c2cc(OC)c(OC)c(OC)c2)CCCc2cnoc2-3)cc1N`, the growth in the assay with NCI-H23 lung is 47.1%; with NCI-H226 lung, 66.9%; with NCI-H322M lung, 46.3%; in the assay on HOP-62 NSCLC it was 51.1%; in the assay with NCI-H460 lung, 11.5%; in the assay on HOP-92 NSCLC, 65.3%. For the same compound, the growth with NCI-H522 lung was 12.5%; in the assay on A549/ATCC NSCLC, 43%; in the assay on 786-0 renal, 38.1%; in the assay on COLO 205 colon it was 12.7%; with DU-145 prostate, 17.2%; with K-562 leukemia it was 20.3%. Also, the growth in the assay with MALME-3M melanoma is 54.9%; in the assay with MDA-MB-231 breast it was 35.2%; in the assay on RXF 393 renal, -5.39% (active); with SF-268 CNS, 58%; in the assay on SF-295 CNS, 0% (active); in the assay on SF-539 CNS, 1.95% (active). The growth in the assay on UACC-257 melanoma was 90.3%; in the assay on M14 melanoma it was 0.685% (active).
As to `CCNC(=O)Oc1ccc(/C(=C(/C)c2ccc(Cl)cc2)c2ccc(OCCN(C)C)cc2)cc1`, the growth with NCI-H23 lung is 87%; with NCI-H226 lung, 94.4%; in the assay with NCI-H322M lung, 90.5%; with HOP-62 NSCLC it was 80.2%; in the assay with NCI-H460 lung it was 66.6%; with HOP-92 NSCLC it was 45.1%. The growth with NCI-H522 lung was 88.7%; in the assay with A549/ATCC NSCLC, 71.6%; with 786-0 renal, 64.3%; with COLO 205 colon it was 82.8%; in the assay with DU-145 prostate it was 92.1%; in the assay with K-562 leukemia, 11.7%. The growth in the assay with MALME-3M melanoma is 13.4%; in the assay on MDA-MB-231 breast it was 79.8%; with RXF 393 renal, 55.8%; in the assay on SF-268 CNS it was 75.6%; in the assay with SF-295 CNS it was 94.4%; in the assay on SF-539 CNS, 66%. Besides, the growth with UACC-257 melanoma was 81%; with M14 melanoma it was 64.2%.
For `C/C(=N\NC(=S)Nc1ccc(Br)cc1)c1cc2ccccc2oc1=O`, the growth is 34.1% with NCI-H23 lung; -17.8% (active) with NCI-H226 lung; 37.4% in the assay on NCI-H322M lung; 30.5% in the assay with HOP-62 NSCLC; 3.8% (active) with NCI-H460 lung; 29.1% in the assay with HOP-92 NSCLC. The growth in the assay on NCI-H522 lung is -14.4% (active); in the assay on A549/ATCC NSCLC, 27.3%; with 786-0 renal it was 5.25% (active); in the assay with COLO 205 colon, 71.1%; in the assay on DU-145 prostate it was 29.4%; in the assay on K-562 leukemia, 9.69% (active). The growth in the assay with MALME-3M melanoma is 24%; in the assay on MDA-MB-231 breast it was 23.2%; with RXF 393 renal, -24.2% (active); in the assay on SF-268 CNS it was 14.5%; with SF-295 CNS, 32.1%; in the assay with SF-539 CNS it was 20.9%. The growth is 10.1% in the assay on UACC-257 melanoma and -28.8% (active) in the assay with M14 melanoma.

The record behind these values is PubChem BioAssay (NCI).
